Assay results as given in PubChem BioAssay.

Legend:
[1] = tested on: Human papillomavirus type 1a protein E7 (residues 44-93); assay: small molecules binding HPV E7 44-93 – biochemical, small-molecule microarray, residues 44-93, 635 nm fluorescence, primary screen (AID 1108); details: fluorescence 635 nm, higher = more signal;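 further: E7 fragment applied at 1 µg/mL in TBST for 1 h at 4 C; score combines spot fluorescence with its signal to noise ratio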
[2] = hepatitis C replication reporter changes, two-sided – Huh7 cells, luciferase reporter, HCV replication inhibitor project, primary screen (AID 1109); details: Huh7 HCV replicon luciferase reporter, 48 h; higher = more signal;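 further: huh7 hepatoma cells harbouring a luciferase neomycin HCV replicon reporter; luciferase luminescence as measure of HCV replicon replication; test concentration not given here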
[3] = molecular target: Left-right determination factor 2 (Homo sapiens) (UniProt O00292); assay: small molecules binding LEFTY2 protein – biochemical, small-molecule microarray, 635 nm fluorescence scan, primary screen (AID 1110); details: higher = more signal
Left-right determination factor 2 (Homo sapiens), sequence (O00292 whole entry, looked up): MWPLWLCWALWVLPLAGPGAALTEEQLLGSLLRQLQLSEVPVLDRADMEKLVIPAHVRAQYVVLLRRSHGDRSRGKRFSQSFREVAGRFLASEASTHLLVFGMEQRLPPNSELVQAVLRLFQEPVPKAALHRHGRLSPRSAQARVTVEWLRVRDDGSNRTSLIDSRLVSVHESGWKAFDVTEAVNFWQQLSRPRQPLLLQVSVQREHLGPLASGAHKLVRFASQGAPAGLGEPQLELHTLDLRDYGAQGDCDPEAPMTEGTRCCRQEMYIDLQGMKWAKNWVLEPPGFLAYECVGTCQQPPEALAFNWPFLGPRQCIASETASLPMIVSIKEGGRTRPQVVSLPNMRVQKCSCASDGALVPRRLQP

[4] = molecular target: Calmodulin-1 (Homo sapiens) (UniProt P0DP23); assay: small molecules binding calmodulin-1 with EGTA – biochemical, small-molecule microarray, Cy5-labelled CALM1, profiling panel (AID 1111); details: Cy5-CALM1 binding fluorescence, higher = more signal;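 further: labelled calmodulin applied in Tris saline Tween buffer holding calcium plus EGTA and DTT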
[5] = molecular target: Calmodulin-1 (Homo sapiens) (UniProt P0DP23); assay: small molecules binding Ca-loaded calmodulin-1 – biochemical, small-molecule microarray, Cy5-labelled CALM1, plus calcium, artefact control for SMM control-protein annotation, profiling panel (AID 1112); details: Cy5-CALM1 binding fluorescence, higher = more signal;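 further: score merges spot fluorescence with signal to noise from triplicate slides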
[6] = probe aWnt5a binding to arrayed compounds – biochemical, biotinylated probe, 635/667 nm fluorescence, primary screen (AID 1113); details: small-molecule microarray, higher = more signal;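 further: score merges 667 nm fluorescence intensity with signal-to-noise per printed feature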
[7] = probe aShh binding to arrayed compounds – biochemical, biotinylated probe, 635/667 nm fluorescence, primary screen (AID 1114); details: small-molecule microarray, higher = more signal;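 further: probe is biotin-labelled aShh protein from a stem cell growth factor screen; measures binding of labelled protein to compounds printed on the slide; score merges feature fluorescence at 667 nm with signal-to-noise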
[8] = probe aNog binding to arrayed compounds – biochemical, biotinylated probe, 635/667 nm fluorescence, primary screen (AID 1115); details: small-molecule microarray, higher = more signal;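 further: probe is biotinylated aNog protein used at 0.15 µg/mL for 1 h at 4 C; z-score combines 667 nm fluorescence of each spot with its signal to noise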
[9] = molecular target: Torsin-1A-interacting protein 1 (Homo sapiens) (UniProt Q5JTV8); assay: compound microarray binding of lysate hLAP1 – cell lysate, small-molecule microarray, COS7 lysate, 635/667 nm fluorescence, primary screen (AID 1116); details: 635 nm fluorescence, higher = more signal
Torsin-1A-interacting protein 1 (Homo sapiens), sequence (Q5JTV8 whole entry, looked up): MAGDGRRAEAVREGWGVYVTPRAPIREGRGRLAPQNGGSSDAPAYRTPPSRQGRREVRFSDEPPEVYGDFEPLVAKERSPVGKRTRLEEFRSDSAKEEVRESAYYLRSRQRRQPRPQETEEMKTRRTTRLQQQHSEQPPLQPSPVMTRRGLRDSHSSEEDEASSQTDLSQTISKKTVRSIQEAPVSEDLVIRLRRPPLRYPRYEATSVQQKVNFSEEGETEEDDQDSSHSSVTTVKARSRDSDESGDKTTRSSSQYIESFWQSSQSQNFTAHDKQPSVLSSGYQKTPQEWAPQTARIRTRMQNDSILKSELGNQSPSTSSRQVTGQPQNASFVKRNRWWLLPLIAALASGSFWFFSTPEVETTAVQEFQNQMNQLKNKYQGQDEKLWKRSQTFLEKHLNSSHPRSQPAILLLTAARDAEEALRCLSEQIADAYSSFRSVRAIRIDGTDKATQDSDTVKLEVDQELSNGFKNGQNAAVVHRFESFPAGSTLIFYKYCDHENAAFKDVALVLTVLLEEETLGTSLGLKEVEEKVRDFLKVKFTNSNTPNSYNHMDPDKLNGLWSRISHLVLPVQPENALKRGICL

[10] = molecular target: Alpha-bungarotoxin (Bungarus multicinctus) (UniProt P60615); assay: compounds binding labelled alpha-BTX control protein – biochemical, small-molecule microarray, Alexa647 label, 635/667 nm fluorescence, artefact control for SMM control protein annotation, profiling panel (AID 1117); details: alpha-BTX-A647 binding fluorescence, higher = more signal
Alpha-bungarotoxin (Bungarus multicinctus), sequence (P60615 whole entry, looked up): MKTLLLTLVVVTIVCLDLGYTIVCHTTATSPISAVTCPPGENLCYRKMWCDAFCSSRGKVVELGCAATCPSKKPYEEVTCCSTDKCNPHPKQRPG

Row | SMILES | composite z-score [1] | z-score [2] | composite z-score [3] | composite z-score [4] | composite z-score [5] | composite z-score [6] | composite z-score [7] | composite z-score [8] | composite z-score [9] | composite z-score [10]
1 | CC(C)(C)N1C(=O)[C@H]2[C@H]3[C@H](O)[C@H](O)CC(=NO[C@@H]4O[C@H](CO)[C@@H](O)[C@H](O)[C@H]4O)[C@@H]3CC[C@H]2C1=O | 0.964 | -0.105 | 0.761 | -0.448 | -1.36 | -0.0115 | 0.111 | -0.0144 | 0 | 1.28
2 | O=C1C[C@@H](O)[C@@H](O)[C@@H]2[C@@H]3C(=O)N(c4cccc(Oc5ccccc5)c4)C(=O)[C@@H]3CC[C@@H]12 | 0.994 | -0.197 | 0.962 | 0.77 | -0.261 | -0.0327 | -0.206 | -0.4 | 0.613 | 0.106
3 | CCCC[C@@H](O)C1=C(C)C[C@H]2C(=O)N(Cc3ccccc3)C(=O)[C@H]2[C@H]1CO | -0.101 | 0.156 | 0.521 | -0.349 | -0.611 | -0.0478 | -0.0553 | -0.158 | 0.503 | -0.227
4 | COc1ccc(O[C@@H]2[C@H](O)CO[C@H]2C=CC#Cc2ccccc2)cc1 | -0.289 | -0.0351 | 0.347 | -0.414 | -0.789 | -0.1 | -0.138 | -0.234 | 0.17 | -0.891
5 | CC(C)=NOCc1cccc(-c2cc(-c3ccccc3)no2)c1 | 0.332 | -0.149 | 0.71 | 0.0463 | -0.823 | -0.0874 | 0.0952 | -0.161 | 0.237 | 0.553
6 | COc1ccc(O[C@H]2C=C[C@@H](c3ccccc3)O[C@@H]2COC(=O)CCC(C)=NOCC[C@@H]2C=C[C@H](OC(C)=O)[C@@H](COC(C)=O)O2)cc1 | -0.119 | -1.1 | 0.347 | -1.02 | -1.27 | 0.0495 | 0.199 | 0.0301 | 0.781 | -0.0704
7 | COc1ccc(CCNC(=O)[C@@H]2c3ccccc3C(=O)N(c3ccc(C)cn3)[C@H]2c2ccc(CO)cc2)cc1 | -0.618 | 0.267 | -1.76 | -0.822 | -0.796 | -0.242 | -0.367 | -0.266 | 3.04 | -0.955
8 | CC(CCN1CCc2nc(-c3ccccc3)c(-c3ccccc3)cc2C1)=NOC(C)CN1CCCCc2nc(C)c(C)cc21 (stereo not given) | 1.27 | -2.03 | 0.573 | 0.578 | -0.0705 | -0.0819 | -0.202 | -0.077 | 0.787 | 0.799
9 | [N-]=[N+]=Nc1ccccc1C[C@@]1(C(N)=O)N=C(c2ccc(OCCCO)cc2)O[C@@H]1c1ccccc1 | 0.692 | -2.38 | -1.09 | 1.7 | 0.824 | -0.0445 | 0.456 | 0.662 | 1.26 | 0.546
10 | O=C1[C@H]2[C@H]3[C@H](O)[C@H](O)CC(=NO[C@@H]4O[C@H](CO)[C@@H](O)[C@H](O)[C@H]4O)[C@H]3CC[C@H]2C(=O)N1C1CCCCC1 | 1.3 | 0.524 | 0.271 | -0.0656 | -0.0964 | -0.0721 | 0.0062 | 0.604 | 0.129 | 0.0855
11 | CCOC(=O)CCN1C(=O)[C@H]2[C@H]3[C@H](O)[C@H](O)CC(=NOC[C@@H](O)COCc4ccco4)[C@@H]3CC[C@H]2C1=O | 0.201 | 0.395 | -0.157 | 0.2 | 0.369 | -0.0462 | -0.223 | -0.0381 | 0.657 | 0.557
12 | CC(C)CON=C1C[C@@H](O)[C@@H](O)[C@@H]2[C@@H]3C(=O)N(Cc4ccccc4)C(=O)[C@@H]3CC[C@@H]12 | 0.673 | -0.19 | 0.409 | -0.312 | -0.475 | -0.0792 | -0.365 | -0.321 | 0.0394 | -0.102
